Assay results as given in the supplement of paper PMC3724861.
Many of the other results were omitted from the sample, so hits are more common in it than they were. The hit rate among all sequences tested is not known here. Values without a mark were called inactive.

System: T1, Caupolican (Caup) homeodomain DNA-binding domain
T1 sequence: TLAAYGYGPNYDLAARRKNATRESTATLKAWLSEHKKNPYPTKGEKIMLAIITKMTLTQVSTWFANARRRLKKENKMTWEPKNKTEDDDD
Assay: PBM E-score (8-mer, recovered from the published 9-mer minima) (E-score (dimensionless, -0.5 to 0.5)); Drosophila protein; higher = stronger relative binding preference, active = 0.31 or more
Outline: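 Caup's homeodomain DNA-binding domain (residues 214-303) was produced by in vitro transcription and translation and applied at 100 nM to custom-designed protein binding microarrays. Each value is an enrichment score giving relative binding preference for a short DNA word; higher means stronger. Published 9-mer scores were the minimum of their two constituent 8-mer scores, and the 8-mer values were recovered from those minima. A cutoff of 0.31 marks candidate binding sequences.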

Sequence	PBM E-score
ACTCTGCG	-0.03
ACATCAAG	0.227
AGTGTACA	0.337 (active)
CCACCGGC	-0.281
CCCGCTAA	-0.182
CCCTCTAG	-0.126
GTGTTGCA	0.184
AGAACAGA	0.16
CCTGTTCA	0.15
GAGCTCAA	-0.094
AACAACAA	0.394 (active)
ATGAGTTC	0.0362
TACAAGTA	≥ 0.407 (active)
ACTAGCTC	0.0549
ACGGACCC	-0.139
GAAGCGAA	-0.0567
GATGACAC	0.219
ATAGCCAT	0.0738
ACAAACAC	0.301
ATTCTCCG	-0.0182
ATGTGTAA	0.332 (active)
TGATGTAA	0.36 (active)
TCTTGGCA	-0.0494
CGGTTGTA	0.209

Sequence	PBM E-score
GATTGTCA	0.13
ATATACAC	0.348 (active)
ATGTCAAA	0.359 (active)
AGAGCAAG	0.0346
GATGGCGA	-0.0291
AGTGCTTG	0.116
TAACAAAA	0.119
AAACATAT	0.325 (active)
ATGACATG	0.422 (active)
AAGGTCAA	0.00315
CACGTGTC	0.266
GCCCTAAC	-0.104
AGATTAGG	0.00061
GGTGTAAA	0.24
TCTCACAA	0.048
ATCCCATC	-0.00982
CCGAGAAC	-0.0456
AAAATTAA	0.0601
GTGAAGGA	-0.0495
ATAATGCC	0.0429
GTGGTTGA	0.0698
AGCTCATC	-0.167
ACATCATC	0.251
AACAAATG	0.174

Sequence	PBM E-score
ACCCGATC	-0.0489
GACCGCAC	-0.162
ATCGGGGG	-0.264
GTACATGA	0.435 (active)
GCTTGTGA	-0.02
CGGTGTCA	0.193
ATGTAGCC	0.145
GGTGTTAA	0.18
CAAACATA	0.292
CATAACAA	0.308
ATAGTACG	0.0984
AGTACATC	0.342 (active)
CAGGGATC	-0.124
AAGGCGAC	0.00668
AACATGTT	0.45 (active)
CGCTAGAA	-0.14
ATGTAACA	0.429 (active)
AGTGTATC	0.186
AAAGGTCT	-0.0899
GAAACATA	0.258
GGCATGTA	0.378 (active)
GCATGTAA	0.409 (active)
CGGGAAAA	-0.0322
AGTTGTCG	0.235

Sequence	PBM E-score
AAAACAAC	0.214
CTGGGTTC	-0.0931
ATGTAAGA	0.332 (active)
ATTAACTC	0.0863
GACTTCGA	-0.0675
AATTGTAA	0.209
GTTTACAA	0.343 (active)
CATACAAG	0.3
CATACATA	0.286
CAATGCTG	-0.0134
AACATAGT	0.287
GAAGAACA	0.3
CACTTACA	0.243
GCAAGGTA	0.0505
CCCTTGTC	0.177
TGTAACAA	0.405 (active)
CTAGTACC	0.201
AATTAGAC	0.132
ATGTCACG	0.367 (active)
AAACATTC	0.209
CGTGTATC	0.258
TAACGCTA	-0.0254
ACCTACAA	0.171
CCGTACAC	0.199

Sequence	PBM E-score
AAACATCC	0.258
ACATACGT	0.206
GCCACCAA	-0.183
AACGAATG	0.00089
AGCATATA	0.119
GTAAACAA	0.321 (active)
CTACAACA	0.332 (active)
CCAAAAAG	-0.00726
TAAGAACA	0.313 (active)
ATGTTAGC	0.314 (active)
CAAGGACG	-0.0604
CGTCGGCC	-0.224
ACATAAAT	0.318 (active)
ACACGGAA	0.291
AATCGTAA	0.173
CCTTGTAG	0.322 (active)
CTGTAATA	0.193
GATACACA	0.241
AACTTGTC	0.27
AAAAGTAT	0.121
GCGTGTCC	0.223
ACATCACG	0.217
CCAGTAAC	-0.0237
GACTACAA	0.222

Sequence	PBM E-score
AGTCCGGG	-0.154
CATCTGCG	-0.00421
ACAACTCT	0.147
CGGGACTC	-0.204
TCCATACA	0.139
AAATCACA	0.108
TCACACAA	0.193
CTGTTGTA	0.273
ATGCTGGG	-0.069
CAGAAGAG	-0.0491
GCATTGGC	-0.14
ATGGCGTA	0.002
GATGTCAC	0.294
TGAGCAAA	0.0543
ACATACAC	0.352 (active)
CCATAGCA	0.0725
AGCATGAG	0.104
CTGTTTAA	0.111
ATATTCGC	0.0752
GAGTACAA	0.262
CAGTACAC	0.288
CCTTGTAC	0.399 (active)
CATGTGCA	0.119
CGATTGAA	0.0347

Sequence	PBM E-score
ATATGCTG	0.0997
CATTACAC	0.311 (active)
TAACATAA	0.327 (active)
ACGCTGAG	-0.175
CGTACAAC	0.31 (active)
GCAGCGAC	-0.118
AGGCAATA	0.0132
CACAAGTG	0.111
CTAGAGCA	-0.132
CTGTAAAG	0.0792
ACGTACAT	0.337 (active)
ATAGATAT	0.169
AACACGTC	0.299
AACAAGAA	0.321 (active)
ATACTACC	0.0922
AATTGTAT	0.228
ACTATTTG	0.153
ATACAAGA	0.322 (active)
CGCTTTAC	0.0463
CTGTATTA	0.159
GATGTGTA	0.252
CACTAATG	0.0246
ATATGACA	0.336 (active)
AGATGTCC	0.234

Sequence	PBM E-score
ATCGTGTA	0.407 (active)
ACAAGTGG	0.205
GTTCGCGA	0.066
GAATTATA	0.109
ATACATCG	0.273
CAACAAGG	0.338 (active)
ACATGTCG	0.416 (active)
ACCATGTC	0.408 (active)
ACAACAAG	0.362 (active)
ATTGCGAC	0.0529
AGGGCCGC	-0.251
AACTTACA	≥ 0.344 (active)
TAGTTACA	0.311 (active)
ACGACAGT	0.094
ACATATAT	0.343 (active)
GTCAACAA	0.285
AATTTACA	0.328 (active)
GCCATGAC	-0.0484
AACGGGCC	-0.162
ACGGGTTC	-0.0477
GGACAAGA	0.264
ATTGTTGA	0.279
AGTCATTG	0.121
GCATACAC	0.208

Sequence	PBM E-score
GACACGAA	0.224
ATTGTCCG	0.122
TATGACAA	0.314 (active)
ATATACAT	0.367 (active)
ATCTGTAA	0.15
ATATGTGG	0.182
AGACATAG	0.164
CTTATTGA	0.0828
ACGAAGTA	0.0633
CGAAGGTC	-0.156
ACGTGGTA	0.132
CGGCTTAG	-0.235
CGTCGTCA	-0.0203
AATCGAGC	0.0234
CTATCTGA	0.0431
CAACACGA	0.267
CCTTGCTA	0.0673
GTGTATAA	0.202
AAAGTGGT	0.0391
ATGTTCAC	0.334 (active)
TACAAAAA	0.255
AATCCGGC	-0.121
ACAATGTC	0.316 (active)
ATACATAG	0.292

Sequence	PBM E-score
GGATAACA	0.238
AACACACG	0.248
GGATGTAA	0.299
AACATACC	0.303
CCCGTCGG	-0.289
GATATGGC	-0.0691
AGTACGGA	-0.0156
GGTGAACA	0.183
CATCTGGG	-0.0619
AGGGCGTC	-0.192
CCATGTCG	0.362 (active)
CCGATCGA	-0.133
CGCAGGAA	-0.134
ATGTAACC	0.275
GCCTTGCA	-0.0717
GATGCCCA	-0.0463
